Results reported in PubChem BioAssay (NCI).
The panel holds about 83,000 compounds, 20% with a hit somewhere; the sample as a whole holds those more often.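 Each cell line was grown in a 96-well plate and treated with one concentration of compound for 48 hours. Values below 10 were considered active.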 A number with no mark means an inactive call. Calls of active or inactive are those of the source.

Columns and labels:
Assay in all cases: NCI-60 one-dose screen, 48 h (100 = growth as untreated, 0 = no growth, -100 = all killed)
Conditions in all cases: 10 µM unless noted
[1] = test system: SR leukemia
[2] = test system: RPMI-8226 leukemia
[3] = test system: OVCAR-8 ovarian
[4] = test system: OVCAR-5 ovarian
[5] = test system: OVCAR-4 ovarian
[6] = test system: SK-OV-3 ovarian
[7] = test system: IGROV1 ovarian
[8] = test system: OVCAR-3 ovarian
[9] = test system: HS 578T breast
[10] = test system: NCI/ADR-RES ovarian
[11] = test system: T-47D breast
[12] = test system: BT-549 breast
[13] = test system: MDA-MB-435 melanoma
[14] = test system: SW-620 colon
[15] = test system: MCF7 breast
[16] = test system: HCT-116 colon
[17] = test system: HCC-2998 colon
[18] = test system: KM12 colon

Compound	growth [1]	growth [2]	growth [3]	growth [4]	growth [5]	growth [6]	growth [7]	growth [8]	growth [9]	growth [10]	growth [11]	growth [12]	growth [13]	growth [14]	growth [15]	growth [16]	growth [17]	growth [18]
CCCCC[C@H]1C/C=C2/C(=O)C(Cl)=C[C@@H]2C/C=C\CCCC(=O)O1	2.6% (active)	-23.5% (active)	-19.1% (active)	-64.9% (active)	16.3%	-15.2% (active)	-61% (active)	-89.5% (active)	29.7%	12.1%	-33.7% (active)	-77.3% (active)	-48.2% (active)	-48.8% (active)	0.987% (active)	-86.9% (active)	-68.7% (active)	-33.9% (active)
CCOc1ccc(NC(=O)c2ccoc2COc2ccccc2)cc1	113%	91.8%	104%	103%	101%	106%	93.5%	109%	105%	102%	108%	109%	103%	104%	95.9%	93.6%	109%	98.8%
c1cc(N2CCCC2)c2nc(-c3[nH]ncc3Nc3ncnc4[nH]ccc34)[nH]c2c1	5.49% (active)	-7.49% (active)	1.75% (active)	-9.59% (active)	-13.6% (active)	-8.07% (active)	-17.9% (active)	-14% (active)	-4.25% (active)	-21.1% (active)	0.99% (active)	-37% (active)	-80.8% (active)	2.01% (active)	-23% (active)	-9.45% (active)	-30.4% (active)	-20.4% (active)
N#CC1=C(N)Oc2c(sc3c(F)cccc23)C1c1ccc(Cl)cc1 (configuration not stated)	10.8%	10.6%	42.8%	82.1%	62.8%	31%	33.3%	6.16% (active)	40.6%	14.4%	33.2%	19.4%	-32% (active)	26.9%	14.8%	14.4%	87.7%	33.9%
COC(=O)[C@]12CC[C@@H](C)[C@H](C)[C@@H]1C1=CC[C@@H]3[C@@]4(C)C[C@@H](O)[C@H](O)[C@@](C)(CO)C4=CC[C@@]3(C)[C@]1(C)CC2	-24.8% (active)	-15.2% (active)	-22.9% (active)	-66% (active)	-55.5% (active)	-5.82% (active)	-40% (active)	-61.8% (active)	-35.1% (active)	-45.6% (active)	-26.5% (active)	-80.2% (active)	-53.1% (active)	-55.5% (active)	-37.1% (active)	-37.5% (active)	-86.5% (active)	-70.8% (active)
COc1ccc(/C=C/C(=O)NCC(C)O)cc1 (configuration not stated)	105%	105%	97.9%	89.2%	104%	87.8%	93.2%	103%	94.4%	106%	97.2%	97.6%	104%	101%	94.9%	91.3%	100%	99.9%
COc1cc(/C=N/Nc2ncnc3c2c(C)nn3-c2ccc(F)cc2)ccc1O	77%	92.5%	96.4%	131%	90.3%	99.2%	79.5%	75.8%	99.1%	95.7%	79.8%	90.4%	95.4%	131%	85.3%	105%	99.7%	71.9%
N#Cc1cnc2cc(OC[C@@H](O)CO)c(NC(=O)C3CCCC3)cc2c1Nc1ccc(OCc2cccc(F)c2)c(Cl)c1	13.4%	-13.5% (active)	-13.6% (active)	86.1%	-74.8% (active)	27%	4.22% (active)	-82% (active)	-32.2% (active)	63.3%	-15.1% (active)	-72.8% (active)	20.3%	15.8%	-68.1% (active)	-32.2% (active)	-65.2% (active)	45%
C#CCN=C[C@]12CC[C@@H](C(=C)C)[C@@H]1[C@H]1CC[C@@H]3[C@@]4(C)CCC(=O)C(C)(C)[C@@H]4CC[C@@]3(C)[C@]1(C)CC2	36.5%	33%	57.2%	115%	53.5%	91.8%	-10.9% (active)	62.3%	87.8%	64.2%	37%	48.3%	72.4%	65.3%	42.5%	26.8%	78.1%	61%
COc1cc(/C=N/NC(=S)NNC(=S)NC2CCCCC2)cc(OC)c1OC	96.9%	70.1%	97.8%	106%	86.3%	110%	89.9%	103%	106%	97.5%	69.9%	105%	98.8%	104%	92.4%	104%	112%	95.1%
N#C/C(=C\c1ccc(-c2ccc(Br)cc2)o1)c1nc(-c2cccs2)cs1	90.4%	92.8%	106%	95.6%	96.3%	111%	88.1%	110%	108%	95%	40%	96.8%	101%	99.8%	28.9%	91%	91.8%	95.9%
O=C(CCCCCn1c2ccccc2c2c3c(c4c5ccccc5[nH]c4c21)C(=O)N(O)C3=O)N1CCOCC1	8.26% (active)	14.9%	41.7%	116%	64.5%	70.4%	-26.5% (active)	40.9%	66.5%	73.7%	23.6%	60.3%	54.9%	56.4%	15.7%	24.3%	18.8%	47.6%
CCCCC[C@H]1CC=C2C(=O)C=C[C@@H]2CC=CCCCC(=O)O[C@@H](CCCCC)CC=C2C(=O)C=C[C@@H]2CC=CCCCC(=O)O[C@@H](CCCCC)CC=C2C(=O)C=C[C@@H]2CC=CCCCC(=O)O1	-6.53% [8.75 µM] (active)	-9.62% [8.75 µM] (active)	12.2% [8.75 µM]	-23.7% [8.75 µM] (active)	22.4% [8.75 µM]	36.7% [8.75 µM]	-46.1% [8.75 µM] (active)	-54.2% [8.75 µM] (active)	40.2% [8.75 µM]	49.8% [8.75 µM]	-10.2% [8.75 µM] (active)	-37.7% [8.75 µM] (active)	-31.8% [8.75 µM] (active)	2.25% [8.75 µM] (active)	5.55% [8.75 µM] (active)	-89.8% [8.75 µM] (active)	-38.7% [8.75 µM] (active)	-41% [8.75 µM] (active)
CCN1CCN(C(=O)[C@@]2(C)CC[C@]3(C)CC[C@]4(C)C(=CC(=O)[C@@H]5[C@@]6(C)CC[C@H](OCCC#N)C(C)(C)[C@@H]6CC[C@]54C)[C@@H]3C2)CC1	4.19% (active)	63.2%	90.5%	92.3%	94.7%	99.2%	95.5%	100%	83.3%	93.3%	66%	79%	81.5%	97.9%	78.2%	80.6%	101%	98.5%
